Source: PubChem
MOR-DOR ag – agonists of human mu-delta opioid receptor heterodimerization; P35372+P41143; cells, OPRM1-OPRD1 heterodimerization, luminescence; activation, % at 9.3 µM; hit rate 0.3% among 340,000; AID 504326; in the data active means activation above about 18%
Target sequence (P35372 whole entry, looked up): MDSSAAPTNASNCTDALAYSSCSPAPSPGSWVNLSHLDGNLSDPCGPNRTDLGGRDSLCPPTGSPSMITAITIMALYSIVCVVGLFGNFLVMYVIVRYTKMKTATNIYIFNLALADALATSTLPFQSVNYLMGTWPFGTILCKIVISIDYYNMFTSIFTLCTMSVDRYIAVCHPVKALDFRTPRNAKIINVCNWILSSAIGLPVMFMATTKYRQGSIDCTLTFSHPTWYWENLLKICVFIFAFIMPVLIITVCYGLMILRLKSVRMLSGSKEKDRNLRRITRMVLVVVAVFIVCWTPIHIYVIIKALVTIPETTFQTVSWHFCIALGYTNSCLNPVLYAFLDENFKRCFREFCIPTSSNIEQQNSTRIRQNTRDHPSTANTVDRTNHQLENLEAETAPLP
Target sequence (P41143 whole entry, looked up): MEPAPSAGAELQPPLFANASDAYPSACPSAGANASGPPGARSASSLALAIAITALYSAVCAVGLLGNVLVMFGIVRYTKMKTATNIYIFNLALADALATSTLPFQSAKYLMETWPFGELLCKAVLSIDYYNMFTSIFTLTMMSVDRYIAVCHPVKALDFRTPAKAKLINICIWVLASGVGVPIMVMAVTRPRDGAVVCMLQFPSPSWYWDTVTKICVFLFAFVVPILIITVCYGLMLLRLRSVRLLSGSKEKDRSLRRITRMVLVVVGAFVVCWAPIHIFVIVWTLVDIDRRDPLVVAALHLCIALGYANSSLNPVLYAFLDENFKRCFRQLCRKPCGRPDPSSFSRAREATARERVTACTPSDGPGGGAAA
PolyA inhibitor – inhibitors of polyadenylation in S. cerevisiae; AID 1875; hit rate 0.02% among 300,000; activity score, % at 12 µM; S. cerevisiae SKY197-pL101 polyadenylation reporter, beta-gal luminescence; efflux-impaired pdr1/pdr3 knockout yeast; score 100 = 6 SD above DMSO;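 active means lowest replicate activity score at least 50, where 100 means six control SD above control mean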;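 further: yeast exposed to compound for 9 h at 30 °C; higher score means more reporter readthrough which indicates perturbed polyadenylation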
HTR5A inv ctr – counter-screen for OPRM1-OPRD1 inverse agonists: human HTR5A inverse agonism; HTR5A cell line, luminescence; inhibition, % at 9.3 µM; hit rate 0.083% among 340,000; in the data active means inhibition mostly above about 23%, no sharp cut-off; inactive means mostly below about 18%
MOR-DOR inv ag – inverse agonists of human mu-delta opioid receptor heterodimerization | P35372+P41143 | cell-based MOR-DOR heterodimer luminescence, inverse agonism | hit rate 0.21% among 340,000 | inhibition, % at 9.3 µM | AID 504357; in the data active means inhibition above about 22%, passing the limit was not always enough
HTR5A ag ctr – activates human HTR5A in OPRM1-OPRD1 agonist counter-screen; P47898; HTR5A agonist assay, luminescence, cell-based; activation, % at 9.3 µM; hit rate 0.61% among 340,000; AID 504692; in the data active means activation mostly above about 9.5%, no sharp cut-off; inactive means mostly below about 7.6%
NALP1 yeast inh – blocks the NALP1 inflammasome reconstituted in yeast. inhibition, % at 10 µM. AID 2071. hit rate 0.61% among 280,000. S. cerevisiae NALP1/ASC/caspase-1 growth, X-gal OD620, 72 h; in the data active means inhibition mostly above about 24%, no sharp cut-off; inactive means mostly below about 32%
OPRM1-D1 inv cf – OPRM1-OPRD1 heterodimer inverse agonism, confirmation; shares compounds with MOR-DOR inv ag; cells expressing OPRM1/OPRD1 heterodimer, luminescence; inhibition, % at 9.3 µM; hit rate 20% among 580; AID 504900; in the data active means inhibition above about 32%
HTR5A inv ctr2 – inverse agonist of human HTR5A in OPRM1-OPRD1 counter-screen. shares compounds with MOR-DOR inv ag. HTR5A-expressing cells, luminescence, inverse agonism. inhibition, % at 9.3 µM. 580 tested, under 10 active. AID 504914; call rule not given here
Each line names hits and unclear results; the compound was inactive in the other large screens (follow-up assays come after a bar, where shown). An excerpt weighted towards active compounds, which were near 1.6% of everything screened.

COc1ccc(CNC(=O)CSc2nc(SC)ns2)cc1	PolyA inhibitor inconclusive
Cc1c(C(=O)N2CCCCC2CCN2CCCC2=O)oc2c(F)cccc12 (stereo unspecified)	none
COc1cccc(C(=O)O/N=C(\N)c2ccccn2)c1	none
COc1ccc(-c2cc3c(nn2)-c2ccccc2C3=O)cc1	MOR-DOR inv ag 91 | OPRM1-D1 inv cf 75 | HTR5A inv ctr2 inactive
Cn1c(=O)c2c(nc(N3CCNCC3)n2Cc2cccc3ccccc23)n(C)c1=O	MOR-DOR inv ag 42 | OPRM1-D1 inv cf inactive | HTR5A inv ctr2 inactive
CC1CCCN(C(=O)C2CCN(S(=O)(=O)c3ccccc3)CC2)C1 (stereo unspecified)	none (no result: PolyA inhibitor, NALP1 yeast inh)
COC(=O)CCC/C=C1/SCC(NC(=O)c2ccccc2)C1=O (stereo unspecified)	MOR-DOR inv ag 33 | OPRM1-D1 inv cf inactive | HTR5A inv ctr2 inactive
CN(CC(=O)Nc1cccc(F)c1)C(=O)CN1C(=O)NC2(CCCC2)C1=O	none (no result: PolyA inhibitor, NALP1 yeast inh)
Cn1c(=O)[nH]c(=O)c2c1nc(N1CCNCC1)n2Cc1ccccc1	none
O=C1C(NS(=O)(=O)c2cccs2)=C(N2CCOCC2)C(=O)c2ccccc21	MOR-DOR inv ag 41 | OPRM1-D1 inv cf inactive | HTR5A inv ctr2 inactive
CC(C)(C)OC(=O)C[C@H]1C/C=C\C[C@H](CC(=O)N[C@H](CO)Cc2ccccc2)C(=O)N[C@H](Cc2ccccc2)COC1=O	none (no result: PolyA inhibitor, NALP1 yeast inh)
CC(=O)Nc1ccc(NC(=O)CCC(=O)OCC(=O)c2ccc(C)c([N+](=O)[O-])c2)cc1	HTR5A inv ctr 21, MOR-DOR inv ag 57 | OPRM1-D1 inv cf 36 | HTR5A inv ctr2 inactive
O=S(=O)(/N=S1\CC=CCN1S(=O)(=O)c1ccccc1)c1ccccc1 (stereo unspecified)	none (no result: PolyA inhibitor, NALP1 yeast inh)
Cc1ccc(N2CC(C(=O)OCC(=O)c3ccc(C)c([N+](=O)[O-])c3)CC2=O)cc1 (stereo unspecified)	MOR-DOR inv ag 52 (no result: NALP1 yeast inh) | OPRM1-D1 inv cf inactive | HTR5A inv ctr2 inactive
N#Cc1ccccc1NC(=O)C(=O)NCCCN1CCCC1=O	none (no result: NALP1 yeast inh)
COc1ccc2c(c1)C(=O)C(=O)N2	HTR5A inv ctr 31, MOR-DOR inv ag 63 | OPRM1-D1 inv cf inactive | HTR5A inv ctr2 inactive
ON1C(c2ccccc2C(F)(F)F)N(O)[C@H]2CCCC[C@H]21 (stereo partly specified)	MOR-DOR inv ag 41 | OPRM1-D1 inv cf inactive | HTR5A inv ctr2 inactive
O=C(/C(Cl)=C/Nc1ccc(Br)cn1)C(F)(F)F	none
CCN=c1scc(-c2cccs2)n1/N=C/c1cc(OC)ccc1O	none (no result: PolyA inhibitor, NALP1 yeast inh)
COc1ccc(NC(=O)Nc2cc(C)cc(C)c2)cn1	none (no result: NALP1 yeast inh)
COc1ccc(/C=C(\NC(=O)c2ccccc2)C(=O)OCC2CCCN3CCCCC23)cc1OC (stereo unspecified)	none
Cc1cccc(C)c1N=C1C(=O)Nc2ccccc21	MOR-DOR inv ag 46 | OPRM1-D1 inv cf inactive | HTR5A inv ctr2 inactive
Cn1c(N=Nc2ccccc2)nc2ccccc21	MOR-DOR inv ag 43 | OPRM1-D1 inv cf inactive | HTR5A inv ctr2 inactive
CC(C)(Oc1ccc(F)cc1)C(=O)OCC(=O)c1ccc(S(C)(=O)=O)cc1	MOR-DOR inv ag 58 (no result: PolyA inhibitor, NALP1 yeast inh) | OPRM1-D1 inv cf inactive | HTR5A inv ctr2 inactive
O=C(COC(=O)c1cc(S(=O)(=O)NCc2ccccc2)ccc1O)c1cc2ccccc2o1	MOR-DOR inv ag 41 | OPRM1-D1 inv cf inactive | HTR5A inv ctr2 inactive
COc1ccc(CCNC(=O)C2CCN(c3nccc(C)n3)CC2)cc1	none
Cn1c(NNC(=O)c2cccc3ccccc23)cc(=O)n(C)c1=O	MOR-DOR inv ag 23 | OPRM1-D1 inv cf inactive | HTR5A inv ctr2 inactive
CC(C)(C)OC(=O)N1CCC(C(=O)Nc2ccc(C(=O)N3CCCCC3)cc2)CC1	none (no result: PolyA inhibitor, NALP1 yeast inh)
Cc1cc(C)c(N=C2C(=O)Nc3ccccc32)c(C)c1	MOR-DOR inv ag 48 | OPRM1-D1 inv cf inactive | HTR5A inv ctr2 inactive
CC(=O)c1cccc(CN2CCC(C(=O)Nc3cccc(-c4ccn[nH]4)c3)CC2)c1	none
COCCN1Cc2cccc(C(=O)NCc3ccccc3OC)c2C1=O	none
Cc1ccc(-c2csc3ncnc(-n4nnc5ccccc54)c23)cc1C	none
CC(NC1CCCC1)c1ccccc1 (stereo unspecified)	none
Cc1cc2c(cc1S(=O)(=O)NCc1ccccc1Cl)OCCN2C	none
Cn1cnc([N+](=O)[O-])c1S(=O)(=O)Oc1ccc(Cl)cc1	MOR-DOR inv ag 40 (no result: PolyA inhibitor, NALP1 yeast inh) | OPRM1-D1 inv cf inactive | HTR5A inv ctr2 inactive
Cc1ccc(C)c(C(=O)CCC(=O)NNC(=O)Cn2nc(C)cc2C)c1	none (no result: NALP1 yeast inh)
Cc1ccc(C(=O)COC(=O)CCC(=O)Nc2ccccc2Cl)cc1[N+](=O)[O-]	MOR-DOR inv ag 45 | OPRM1-D1 inv cf inactive | HTR5A inv ctr2 inactive
COc1ccc(OC(=O)c2ccc(OC)c(S(=O)(=O)N3CCOCC3)c2)cc1	none
O=C1Nc2ccccc2C1=Nc1ccccc1-c1ccccc1	MOR-DOR inv ag 62 (no result: PolyA inhibitor, NALP1 yeast inh) | OPRM1-D1 inv cf inactive | HTR5A inv ctr2 inactive
Cc1ccc(NC(=S)NNC(=O)c2nn(C)cc2Cl)cc1	MOR-DOR inv ag 29 | OPRM1-D1 inv cf inactive | HTR5A inv ctr2 inactive
CC1CCN(CCCNC(=O)C2CCN(S(=O)(=O)N3CCCCC3)CC2)CC1	none
CC(=O)c1ccc(NC(=O)CCC(=O)OCC(=O)c2cccc([N+](=O)[O-])c2)cc1	MOR-DOR inv ag 61 | OPRM1-D1 inv cf 51 | HTR5A inv ctr2 inactive
CC(=O)Nc1ccc(C(=O)NCC(c2ccco2)N(C)C)cc1 (stereo unspecified)	none
CN(C)S(=O)(=O)c1ccc(/C(O)=C2/C(=O)C(=O)N(Cc3cccnc3)C2c2cccs2)cc1 (stereo unspecified)	MOR-DOR inv ag 40 | OPRM1-D1 inv cf inactive | HTR5A inv ctr2 inactive
Cn1c(=O)[nH]c(=O)c2c1nc(N1CCNCC1)n2Cc1cccc2ccccc12	MOR-DOR inv ag 38 | OPRM1-D1 inv cf inactive | HTR5A inv ctr2 inactive
CSc1nc(C)cc(Oc2ccc(=O)n(C)n2)n1	none
COc1ccc(S(=O)(=O)Nc2c(C)n(C)n(-c3ccccc3)c2=O)c(Cl)c1Cl	MOR-DOR inv ag 31 | OPRM1-D1 inv cf inactive | HTR5A inv ctr2 inactive
Cc1cc(C(=O)NCC(C)(C)N2CCOCC2)c(C)o1	none (no result: NALP1 yeast inh)
CCN(CC(=O)Nc1ccc2c(c1)OCCO2)C(=O)C(C)Oc1ccc(F)cc1 (stereo unspecified)	none (no result: PolyA inhibitor, NALP1 yeast inh)
COc1ccc(C2/C=C\CN(C(=O)Nc3ccccc3)CC(=O)N2Cc2ccc(F)cc2)cc1 (stereo unspecified)	none
O=C1c2ccccc2-c2nnc(-c3ccccc3)cc21	MOR-DOR inv ag 97 | OPRM1-D1 inv cf 99 | HTR5A inv ctr2 inactive
COc1ccc(C(=O)NC2CCCCCC2)cc1S(=O)(=O)N1CCCC1	none
OCC1(CCc2ccccc2)CCN(Cc2cc(Cl)ccc2O)CC1	none
N#C/C(C(=O)N1CCOCC1)=C1/SC(Cc2ccccc2Cl)C(=O)N1c1ccccc1 (stereo unspecified)	none
